Results on one sequence are retold here after PMC7862700, “An all-to-all approach to the identification of sequence-specific readers for epigenetic DNA modifications on cytosine”.

Assay in all cases: DAPPL (digital affinity profiling via proximity ligation, sequencing); 10 mM Tris-HCl pH 7.5, 50 mM NaCl, 1 mM DTT, 4% glycerol, room temperature, 30 min; GST-TFs on glutathione beads, 16-mer random dsDNA library, 0.1% formaldehyde crosslink after washing; high values mean tight binding
In assay [1] the target is T1, FEV (Homo sapiens, UniProt Q99581 1-238).
T1 sequence: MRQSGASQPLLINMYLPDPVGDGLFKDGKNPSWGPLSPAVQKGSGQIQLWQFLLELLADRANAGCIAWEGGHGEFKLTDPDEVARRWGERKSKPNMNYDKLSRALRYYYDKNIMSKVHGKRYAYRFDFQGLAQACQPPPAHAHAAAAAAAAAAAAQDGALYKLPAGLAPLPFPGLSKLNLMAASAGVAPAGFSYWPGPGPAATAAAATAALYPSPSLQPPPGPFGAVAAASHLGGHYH
As to conditions: protein: recombinant; tags: N-terminal GST; dsDNA, one strand shown. The procedure, abridged:
(§1)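 Binding signal is each hexamer's read frequency for a factor divided by its frequency in the tag-only sample. The factors were GST-fused human transcription factors from yeast, captured on glutathione beads, DNA-barcoded and pooled with that sample. Pools were incubated with 200 nmole of a random double-stranded 16-mer DNA library in Tris/NaCl/DTT/glycerol buffer at room temperature for 30 min, then washed, crosslinked with 0.1% formaldehyde, proximity-ligated with BsaI/T4 ligase (1 h, 37 °C), PCR-amplified and sequenced on an Illumina NextSeq500.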

Assay [2] has as its target ETV5 (Homo sapiens, UniProt P41161 1-510). The settings on record: protein: recombinant; tags: N-terminal GST; dsDNA, one strand shown. The essentials: as §1
The target of assay [3] is HSF1 (Homo sapiens, UniProt Q00613 1-529). The settings on record: protein: recombinant; tags: N-terminal GST; chain copies: 3; dsDNA, one strand shown. The procedure, abridged:
as §1

For assay [4], the target named is T2, SPIC (Homo sapiens, UniProt Q8N5J4 1-248).
T2 sequence: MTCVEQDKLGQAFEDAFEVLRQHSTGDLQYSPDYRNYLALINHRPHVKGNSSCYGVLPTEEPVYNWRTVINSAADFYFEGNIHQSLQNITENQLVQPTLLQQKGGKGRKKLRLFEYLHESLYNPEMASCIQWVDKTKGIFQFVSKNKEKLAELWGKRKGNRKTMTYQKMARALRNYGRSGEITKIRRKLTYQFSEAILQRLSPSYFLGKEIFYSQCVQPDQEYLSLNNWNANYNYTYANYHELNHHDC
As to conditions: protein: recombinant; tags: N-terminal GST; dsDNA, one strand shown. The procedure, abridged: as §1

The target of assay [5] is ELF4 (Homo sapiens, UniProt Q99607 1-663). As to conditions: protein: recombinant; tags: N-terminal GST; dsDNA, one strand shown. The essentials: as §1
ELF4, sequence (Q99607 whole entry): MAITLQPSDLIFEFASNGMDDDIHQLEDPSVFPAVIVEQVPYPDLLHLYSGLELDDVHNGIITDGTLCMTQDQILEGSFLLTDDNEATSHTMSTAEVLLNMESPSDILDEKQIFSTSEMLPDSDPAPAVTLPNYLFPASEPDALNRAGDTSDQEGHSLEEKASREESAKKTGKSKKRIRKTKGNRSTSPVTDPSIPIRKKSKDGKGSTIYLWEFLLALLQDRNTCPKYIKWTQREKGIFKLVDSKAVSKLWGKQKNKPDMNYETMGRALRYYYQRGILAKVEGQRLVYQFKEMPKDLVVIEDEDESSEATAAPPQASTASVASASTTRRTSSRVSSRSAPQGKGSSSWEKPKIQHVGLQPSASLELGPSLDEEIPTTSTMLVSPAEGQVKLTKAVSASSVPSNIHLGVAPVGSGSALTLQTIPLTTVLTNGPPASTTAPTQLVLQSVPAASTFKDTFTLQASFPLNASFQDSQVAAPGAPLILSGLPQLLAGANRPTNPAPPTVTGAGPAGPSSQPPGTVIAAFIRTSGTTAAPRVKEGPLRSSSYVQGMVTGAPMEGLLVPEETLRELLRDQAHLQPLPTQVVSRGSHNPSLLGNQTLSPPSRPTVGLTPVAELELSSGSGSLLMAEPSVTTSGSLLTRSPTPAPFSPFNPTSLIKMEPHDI
For assay [6], the target named is T3, ELK4 (Homo sapiens, UniProt P28324-2 1-405).
T3 sequence: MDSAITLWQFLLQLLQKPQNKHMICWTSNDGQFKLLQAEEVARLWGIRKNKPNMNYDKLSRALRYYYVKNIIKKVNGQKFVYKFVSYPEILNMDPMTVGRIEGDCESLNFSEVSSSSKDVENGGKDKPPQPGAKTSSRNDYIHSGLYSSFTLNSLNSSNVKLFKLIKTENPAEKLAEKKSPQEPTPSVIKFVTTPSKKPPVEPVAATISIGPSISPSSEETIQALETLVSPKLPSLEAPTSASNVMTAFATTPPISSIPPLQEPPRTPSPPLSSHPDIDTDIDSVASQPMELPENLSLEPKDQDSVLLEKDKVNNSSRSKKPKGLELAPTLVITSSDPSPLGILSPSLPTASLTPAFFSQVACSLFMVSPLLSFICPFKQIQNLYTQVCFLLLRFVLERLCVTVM
As to conditions: protein: recombinant; tags: N-terminal GST; dsDNA, one strand shown. The procedure, abridged: as §1

Assay [7] addresses T4, ETV2 (Homo sapiens, UniProt O00321 1-342).
T4 sequence: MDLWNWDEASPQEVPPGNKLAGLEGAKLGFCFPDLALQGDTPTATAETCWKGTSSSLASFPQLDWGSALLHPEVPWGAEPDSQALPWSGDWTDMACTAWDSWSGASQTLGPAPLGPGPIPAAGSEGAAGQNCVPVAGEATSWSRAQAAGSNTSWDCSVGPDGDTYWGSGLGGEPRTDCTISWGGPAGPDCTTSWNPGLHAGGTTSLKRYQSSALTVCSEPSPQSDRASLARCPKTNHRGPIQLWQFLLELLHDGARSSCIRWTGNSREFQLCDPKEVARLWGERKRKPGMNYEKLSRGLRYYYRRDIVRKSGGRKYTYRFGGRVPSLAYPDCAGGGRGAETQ
As to conditions: protein: recombinant; tags: N-terminal GST; dsDNA, one strand shown. The essentials:
as §1

Assay [8] has as its target T5, ELF3 (Homo sapiens, UniProt P78545 1-371).
T5 sequence: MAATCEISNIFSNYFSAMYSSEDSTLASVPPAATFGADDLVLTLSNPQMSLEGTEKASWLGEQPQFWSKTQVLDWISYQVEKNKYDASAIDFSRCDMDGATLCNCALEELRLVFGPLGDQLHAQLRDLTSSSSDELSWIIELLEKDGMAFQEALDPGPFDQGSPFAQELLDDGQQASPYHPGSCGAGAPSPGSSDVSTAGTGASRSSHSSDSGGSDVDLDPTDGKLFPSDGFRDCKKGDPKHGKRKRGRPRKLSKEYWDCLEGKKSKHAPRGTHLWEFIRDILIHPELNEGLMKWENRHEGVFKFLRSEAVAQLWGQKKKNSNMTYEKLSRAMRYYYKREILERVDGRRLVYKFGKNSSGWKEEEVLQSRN
The settings on record: protein: recombinant; tags: N-terminal GST; dsDNA, one strand shown. The procedure, abridged:
as §1

Assay [9] has as its target CRX (Homo sapiens, UniProt O43186 1-299). As to conditions: protein: recombinant; tags: N-terminal GST; dsDNA, one strand shown. The essentials: as §1
Assay [10] concerns the target ETV1 (Homo sapiens, UniProt P50549 1-477). As to conditions: protein: recombinant; tags: N-terminal GST; dsDNA, one strand shown. The procedure, abridged:
as §1

For assay [11], the target named is T6, ERF (Homo sapiens, UniProt P50548 1-548).
T6 sequence: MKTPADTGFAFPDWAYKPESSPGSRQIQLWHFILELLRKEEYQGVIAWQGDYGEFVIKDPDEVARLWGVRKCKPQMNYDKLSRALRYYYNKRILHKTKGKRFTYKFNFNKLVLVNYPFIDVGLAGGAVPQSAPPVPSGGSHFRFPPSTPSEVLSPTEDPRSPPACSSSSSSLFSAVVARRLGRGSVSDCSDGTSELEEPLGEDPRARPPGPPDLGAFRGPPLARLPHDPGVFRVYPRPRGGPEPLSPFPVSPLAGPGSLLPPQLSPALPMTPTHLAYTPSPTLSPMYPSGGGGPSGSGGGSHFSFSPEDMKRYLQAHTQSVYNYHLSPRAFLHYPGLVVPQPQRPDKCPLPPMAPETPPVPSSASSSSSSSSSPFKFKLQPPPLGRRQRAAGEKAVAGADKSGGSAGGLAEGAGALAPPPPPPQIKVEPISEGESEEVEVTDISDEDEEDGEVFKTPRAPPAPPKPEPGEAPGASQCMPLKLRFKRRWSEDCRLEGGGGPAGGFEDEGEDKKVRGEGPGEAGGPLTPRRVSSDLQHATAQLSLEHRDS
The settings on record: protein: recombinant; tags: N-terminal GST; dsDNA, one strand shown. The procedure, abridged: as §1

Assay [12] has as its target T7, ETV3L (Homo sapiens, UniProt Q6ZN32 1-361).
T7 sequence: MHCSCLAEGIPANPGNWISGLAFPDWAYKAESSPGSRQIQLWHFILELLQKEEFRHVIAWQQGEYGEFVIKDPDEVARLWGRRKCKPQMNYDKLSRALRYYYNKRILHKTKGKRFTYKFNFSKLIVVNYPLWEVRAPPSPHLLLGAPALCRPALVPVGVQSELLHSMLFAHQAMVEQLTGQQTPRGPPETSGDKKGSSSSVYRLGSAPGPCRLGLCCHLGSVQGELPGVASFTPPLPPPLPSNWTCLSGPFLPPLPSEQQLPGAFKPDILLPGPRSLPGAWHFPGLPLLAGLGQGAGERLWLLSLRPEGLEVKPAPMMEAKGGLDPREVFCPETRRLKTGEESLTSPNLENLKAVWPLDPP
The settings on record: protein: recombinant; tags: N-terminal GST; dsDNA, one strand shown. The procedure, abridged: as §1

Assay [13] has as its target T8, ETS2 (Homo sapiens, UniProt P15036 1-469).
T8 sequence: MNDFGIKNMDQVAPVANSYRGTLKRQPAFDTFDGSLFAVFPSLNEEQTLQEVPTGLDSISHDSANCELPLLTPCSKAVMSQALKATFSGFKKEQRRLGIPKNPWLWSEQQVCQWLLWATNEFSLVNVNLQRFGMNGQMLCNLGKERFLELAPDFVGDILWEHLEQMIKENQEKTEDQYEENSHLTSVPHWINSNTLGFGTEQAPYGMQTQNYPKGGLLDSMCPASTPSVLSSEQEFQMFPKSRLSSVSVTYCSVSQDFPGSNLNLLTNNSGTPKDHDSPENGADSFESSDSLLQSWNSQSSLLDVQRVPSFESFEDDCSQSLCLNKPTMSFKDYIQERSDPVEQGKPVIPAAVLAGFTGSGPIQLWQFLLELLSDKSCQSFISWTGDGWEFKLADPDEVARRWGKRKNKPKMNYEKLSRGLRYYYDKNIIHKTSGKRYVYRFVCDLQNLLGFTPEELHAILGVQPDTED
The settings on record: protein: recombinant; tags: N-terminal GST; dsDNA, one strand shown. The essentials: as §1

The target in assay [14] is T9, SPDEF (Homo sapiens, UniProt O95238 1-335).
T9 sequence: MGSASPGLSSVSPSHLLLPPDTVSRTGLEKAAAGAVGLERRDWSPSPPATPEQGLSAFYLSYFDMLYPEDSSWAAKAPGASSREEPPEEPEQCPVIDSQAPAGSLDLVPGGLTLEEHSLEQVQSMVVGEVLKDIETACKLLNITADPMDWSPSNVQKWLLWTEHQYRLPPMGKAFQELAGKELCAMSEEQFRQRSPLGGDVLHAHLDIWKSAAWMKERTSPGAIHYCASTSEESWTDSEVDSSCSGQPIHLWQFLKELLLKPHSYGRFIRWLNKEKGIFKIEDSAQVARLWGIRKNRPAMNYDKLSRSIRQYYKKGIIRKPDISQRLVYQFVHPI
The settings on record: protein: recombinant; tags: N-terminal GST; dsDNA, one strand shown. The essentials: as §1

The target of assay [15] is T10, ETV7 (Homo sapiens, UniProt Q9Y603 1-341).
T10 sequence: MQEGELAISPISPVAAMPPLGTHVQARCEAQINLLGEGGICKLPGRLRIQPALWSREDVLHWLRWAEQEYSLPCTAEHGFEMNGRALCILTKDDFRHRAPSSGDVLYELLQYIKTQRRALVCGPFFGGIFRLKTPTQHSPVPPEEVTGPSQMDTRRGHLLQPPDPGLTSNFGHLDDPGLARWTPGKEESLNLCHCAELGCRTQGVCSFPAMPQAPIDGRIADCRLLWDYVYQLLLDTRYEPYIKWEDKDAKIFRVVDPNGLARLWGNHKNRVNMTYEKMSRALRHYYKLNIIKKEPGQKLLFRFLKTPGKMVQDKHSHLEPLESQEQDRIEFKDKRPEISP
The settings on record: protein: recombinant; tags: N-terminal GST; dsDNA, one strand shown. The essentials: as §1

The target in assay [16] is T11, ELF5 (Homo sapiens, UniProt Q9UKW6-2 1-255).
T11 sequence: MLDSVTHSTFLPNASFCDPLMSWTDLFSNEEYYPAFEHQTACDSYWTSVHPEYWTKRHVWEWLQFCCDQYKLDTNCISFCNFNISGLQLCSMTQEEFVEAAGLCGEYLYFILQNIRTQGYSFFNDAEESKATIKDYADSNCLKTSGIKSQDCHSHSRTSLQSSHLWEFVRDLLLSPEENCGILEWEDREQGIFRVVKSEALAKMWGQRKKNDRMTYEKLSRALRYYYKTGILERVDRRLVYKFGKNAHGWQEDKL
As to conditions: protein: recombinant; tags: N-terminal GST; dsDNA, one strand shown. The procedure, abridged:
as §1

For assay [17], the target named is T12, ETV3 (Homo sapiens, UniProt P41162-2 1-143).
T12 sequence: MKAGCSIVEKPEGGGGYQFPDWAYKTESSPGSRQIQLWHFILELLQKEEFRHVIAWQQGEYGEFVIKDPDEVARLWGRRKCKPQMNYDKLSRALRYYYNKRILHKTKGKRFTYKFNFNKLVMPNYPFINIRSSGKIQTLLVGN
The settings on record: protein: recombinant; tags: N-terminal GST; dsDNA, one strand shown. The essentials:
as §1

Assay [18] addresses ETV6 (Homo sapiens, UniProt P41212 1-452). The settings on record: protein: recombinant; tags: N-terminal GST; dsDNA, one strand shown. The procedure, abridged: as §1

CRX, sequence (O43186 whole entry): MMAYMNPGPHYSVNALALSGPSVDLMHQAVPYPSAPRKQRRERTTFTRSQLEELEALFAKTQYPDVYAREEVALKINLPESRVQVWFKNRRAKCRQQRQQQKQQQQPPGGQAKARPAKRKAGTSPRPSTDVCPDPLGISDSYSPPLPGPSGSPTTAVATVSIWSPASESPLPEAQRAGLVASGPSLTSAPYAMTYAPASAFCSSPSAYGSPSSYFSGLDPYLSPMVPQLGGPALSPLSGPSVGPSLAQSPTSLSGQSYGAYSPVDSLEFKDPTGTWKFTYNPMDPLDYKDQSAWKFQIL
ETV6, sequence (P41212 whole entry): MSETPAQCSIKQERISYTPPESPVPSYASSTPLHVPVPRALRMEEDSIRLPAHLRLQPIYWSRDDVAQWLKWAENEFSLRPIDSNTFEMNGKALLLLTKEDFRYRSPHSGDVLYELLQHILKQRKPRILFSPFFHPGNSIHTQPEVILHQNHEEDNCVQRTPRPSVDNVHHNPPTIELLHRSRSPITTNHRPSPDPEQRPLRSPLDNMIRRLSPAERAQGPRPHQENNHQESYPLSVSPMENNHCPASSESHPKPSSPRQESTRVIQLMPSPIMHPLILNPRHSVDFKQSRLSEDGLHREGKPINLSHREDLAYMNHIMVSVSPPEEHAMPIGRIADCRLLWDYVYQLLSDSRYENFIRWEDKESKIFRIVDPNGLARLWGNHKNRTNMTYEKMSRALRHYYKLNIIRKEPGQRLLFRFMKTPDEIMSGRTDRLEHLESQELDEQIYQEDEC
HSF1, sequence (Q00613 whole entry): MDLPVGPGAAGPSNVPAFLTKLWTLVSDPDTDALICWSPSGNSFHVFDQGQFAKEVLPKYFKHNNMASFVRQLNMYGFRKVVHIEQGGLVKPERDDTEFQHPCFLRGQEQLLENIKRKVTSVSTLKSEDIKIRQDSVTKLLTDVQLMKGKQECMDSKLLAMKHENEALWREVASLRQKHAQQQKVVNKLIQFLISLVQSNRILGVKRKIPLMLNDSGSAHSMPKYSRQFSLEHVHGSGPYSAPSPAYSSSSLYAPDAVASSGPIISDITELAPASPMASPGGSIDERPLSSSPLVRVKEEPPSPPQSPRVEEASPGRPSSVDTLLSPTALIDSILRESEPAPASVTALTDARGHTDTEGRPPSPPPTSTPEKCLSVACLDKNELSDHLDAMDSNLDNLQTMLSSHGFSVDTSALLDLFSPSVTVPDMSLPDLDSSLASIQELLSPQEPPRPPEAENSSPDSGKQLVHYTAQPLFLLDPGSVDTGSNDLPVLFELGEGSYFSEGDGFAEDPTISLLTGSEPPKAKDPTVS
ETV1, sequence (P50549 whole entry): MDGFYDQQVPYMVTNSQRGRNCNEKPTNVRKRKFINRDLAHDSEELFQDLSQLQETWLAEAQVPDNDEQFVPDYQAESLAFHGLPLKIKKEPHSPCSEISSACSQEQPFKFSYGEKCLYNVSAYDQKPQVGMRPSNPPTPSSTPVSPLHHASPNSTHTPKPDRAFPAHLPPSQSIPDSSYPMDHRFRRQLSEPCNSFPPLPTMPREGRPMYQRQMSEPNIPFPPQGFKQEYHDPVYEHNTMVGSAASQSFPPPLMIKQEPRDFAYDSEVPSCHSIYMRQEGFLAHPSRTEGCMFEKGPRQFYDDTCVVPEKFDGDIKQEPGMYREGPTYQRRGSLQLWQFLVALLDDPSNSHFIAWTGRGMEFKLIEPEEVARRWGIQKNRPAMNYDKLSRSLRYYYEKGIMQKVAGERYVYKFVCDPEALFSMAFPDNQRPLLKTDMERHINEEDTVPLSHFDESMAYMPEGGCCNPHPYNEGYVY
ETV5, sequence (P41161 whole entry): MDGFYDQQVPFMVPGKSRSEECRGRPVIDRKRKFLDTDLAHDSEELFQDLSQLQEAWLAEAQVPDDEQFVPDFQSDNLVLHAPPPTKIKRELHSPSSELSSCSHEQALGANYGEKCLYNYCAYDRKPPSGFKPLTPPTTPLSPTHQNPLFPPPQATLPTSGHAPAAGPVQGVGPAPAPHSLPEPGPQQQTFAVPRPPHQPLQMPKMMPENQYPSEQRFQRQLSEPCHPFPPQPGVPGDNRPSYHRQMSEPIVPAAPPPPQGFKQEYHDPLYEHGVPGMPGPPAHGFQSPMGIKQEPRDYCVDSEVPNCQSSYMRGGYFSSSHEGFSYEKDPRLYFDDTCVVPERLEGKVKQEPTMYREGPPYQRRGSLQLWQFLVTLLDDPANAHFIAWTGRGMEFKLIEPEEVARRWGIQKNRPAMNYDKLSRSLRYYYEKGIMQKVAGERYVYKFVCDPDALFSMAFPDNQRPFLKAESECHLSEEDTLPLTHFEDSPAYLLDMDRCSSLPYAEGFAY

With CAACTT, the binding signal was 1.78 fold enrichment (6-mer frequency, TF over GST control) in [1]; 1.58 fold enrichment (6-mer frequency, TF over GST control) in assay [2]; 1.22 fold enrichment (6-mer frequency, TF over GST control) in [3]; 1.77 fold enrichment (6-mer frequency, TF over GST control) in [4]; 1.57 fold enrichment (6-mer frequency, TF over GST control) in assay [5]; 1.65 fold enrichment (6-mer frequency, TF over GST control) in [6]. The binding signal in assay [7] is 1.4 fold enrichment (6-mer frequency, TF over GST control); in [8], 1.61 fold enrichment (6-mer frequency, TF over GST control); in [9], 1.25 fold enrichment (6-mer frequency, TF over GST control); in assay [10], 1.54 fold enrichment (6-mer frequency, TF over GST control); in [11], 1.44 fold enrichment (6-mer frequency, TF over GST control); in assay [12], 1.51 fold enrichment (6-mer frequency, TF over GST control). The binding signal is 1.6 fold enrichment (6-mer frequency, TF over GST control) in assay [13]; 1.49 fold enrichment (6-mer frequency, TF over GST control) in assay [14]; 1.37 fold enrichment (6-mer frequency, TF over GST control) in [15]; 1.61 fold enrichment (6-mer frequency, TF over GST control) in assay [16]; 1.55 fold enrichment (6-mer frequency, TF over GST control) in assay [17]; 1.62 fold enrichment (6-mer frequency, TF over GST control) in assay [18].
